CYP2C9 inh – blocks human cytochrome P450 2C9 | hit rate 20% among 96,000 | P11712 | CYP2C9 Supersomes, luciferin-H conversion, luminescence | inhibition, % at 5 µM;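 active = blocking of liver enzyme CYP2C9 beyond about 50% at 5 µM, limit read from the data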
Target sequence (P11712 whole entry, looked up): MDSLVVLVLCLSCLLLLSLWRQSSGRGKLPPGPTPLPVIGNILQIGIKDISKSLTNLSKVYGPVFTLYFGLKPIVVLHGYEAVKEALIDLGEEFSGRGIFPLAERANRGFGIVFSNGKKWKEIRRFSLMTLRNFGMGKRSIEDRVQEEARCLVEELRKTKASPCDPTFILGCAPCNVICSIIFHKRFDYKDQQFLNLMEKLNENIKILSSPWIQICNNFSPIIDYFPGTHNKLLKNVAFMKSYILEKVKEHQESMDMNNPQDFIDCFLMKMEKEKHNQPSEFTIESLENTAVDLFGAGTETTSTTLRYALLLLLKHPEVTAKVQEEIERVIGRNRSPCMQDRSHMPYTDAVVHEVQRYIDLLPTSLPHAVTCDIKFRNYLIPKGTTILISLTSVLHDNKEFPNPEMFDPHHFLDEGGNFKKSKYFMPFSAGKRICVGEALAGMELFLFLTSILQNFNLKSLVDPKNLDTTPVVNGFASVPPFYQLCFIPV
CYP2C19 inh – blocks human cytochrome P450 2C19. CYP2C19 Supersomes, luciferin-H EGE luminescence, 30 min. inhibition, % at 5 µM. hit rate 21% among 96,000. AID 778;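 active = CYP2C19 inhibition above a set limit at 5 µM in the primary screen, cut at about 50% in these data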;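 also: plate controls were negative control wells for no effect and 2.5 mM tranylcypromine positive control for full effect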
CYP2C19 act – increases human CYP2C19 enzyme activity; AID 1025; activation factor at 5 µM; recombinant CYP2C19, luciferin-H EGE luminescence; active compounds read high; 0 = fully inhibited enzyme, 1 = untreated enzyme; 96,000 tested, under 10 active;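 active = activation factor of at least 2 at 5 µM in the primary screen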;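 also: 0 = wells with 2.5 mM tranylcypromine and 1 = vehicle-only wells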
F-actin modifier – modifiers of cytoskeleton assembly | inhibition, % at 2 µM | HUVEC TNFa F-actin phalloidin imaging, high content | hit rate 0.18% among 91,000;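 active = inhibition above the batch mean plus 3 SD and confirmed as a hit by visual image inspection, cut at about 30% in these data, passing the limit was not always enough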
E-sel TNF inh – blocks E-selectin expression induced by TNF alpha. HUVEC TNFa-induced E-selectin immunofluorescence, high content. inhibition, % at 2 µM. hit rate 0.71% among 120,000. AID 1246;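 active = inhibition above the batch mean plus 3 SD, and confirmed as a hit on visual image review, cut at about 43% in these data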;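 also: 0% = TNF-stimulated DMSO wells and 100% = unstimulated control wells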
CYP2C9 activ – increases human cytochrome P450 2C9 activity; P11712; recombinant CYP2C9, luciferin-H conversion, luminescence; active compounds read high; factor 1 = untreated enzyme, 0 = blocked; activation factor at 5 µM; hit rate 1.4% among 96,000; AID 1024;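 active = activation factor of 2 or more for CYP2C9 at a 5 µM dose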;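 also: 0 = sulfaphenazole-blocked wells and 1 = vehicle-only wells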
* marks the source's active call; other numbers are inactive results; x = not tested or not shown. The list is not random: actives were taken first. Their share in the collection is about 22%.

SMILES	CYP2C9 inh	CYP2C19 inh	CYP2C19 act	F-actin modifier	E-sel TNF inh	CYP2C9 activ
Fc1ccccc1CSCc1nc2ccccc2[nH]1	x	x	x	x	21	x
CCc1ccc(C2CC(c3ccc(Cl)cc3)=NNC2=O)cc1 (stereo not drawn)	40	84*	0.2	-4	x	0.6
Nn1c(SCc2cccc(Oc3ccccc3)c2)nnc1C(F)(F)F	x	x	x	x	-24	x
Cc1cc[n+](-c2nc3ccccc3nc2C(=C=[N-])C#N)cc1	-5	-16	1.2	-30	-9	1.1
O=C(CCCN1C(=O)CCC1=O)Nc1cccc(C(F)(F)F)c1	13	13	0.9	7	-17	0.9
CC(C)(C)C(=O)Nc1ccnc(-c2cccnc2)n1	59*	83*	0.2	5	6	0.4
Cc1nc2c(C)cccn2c1/C(O)=C1\C(=O)C(=O)N(CCN2CCOCC2)C1c1cccs1 (stereo not drawn)	6	32	0.7	-17	-25	0.9
COc1ccc(OC)c(NC(=O)c2ccc(NS(C)(=O)=O)cc2)c1	-42	18	0.8	4	-35	1.4
O=C(Nc1ccccn1)C1CCN(S(=O)(=O)c2cccc3nonc23)CC1	27	26	0.7	13	8	0.7
COc1cc(C2N(c3ccccc3)CCN2c2ccccc2)cc(OC)c1OC	41	75*	0.3	18	4	0.6
O=C(c1ccccc1)c1cn[nH]c1-c1ccccc1O	21	26	0.7	x	46	0.8
CCc1c(C)sc(NC(=O)OC)c1C(=O)N1CCCCC1	-2	52*	0.5	4	-3	1
CCOc1ccccc1C(=O)NN1C(=O)CCC1=O	x	x	x	x	7	x
Cc1ccc2nc(SCC(=O)N3CCOCC3)[nH]c2c1	9	68*	0.3	-48	1	0.9
Cc1ccc(NC(=O)c2cc(NC(=O)C3CC=CCC3C(=O)O)ccc2N2CCOCC2)cc1Cl (stereo not drawn)	61*	9	0.9	0	20	0.4
O=C(Nc1ccc(F)cc1)Nc1ccccc1NS(=O)(=O)c1cccs1	x	x	x	x	-9	x
COc1ccccc1OCc1ccc(C(=O)NC(C)(C)C)o1	6	16	0.8	-11	18	0.9
CC(NC(N)=O)C(=O)OCC(=O)c1ccc(-c2ccccc2)cc1 (stereo not drawn)	x	x	x	x	-8	x
Cc1ccccc1OC1C(=O)N(Cc2ccc3c(c2)OCO3)C1c1sccc1C (stereo not drawn)	82*	74*	0.3	-18	7	0.2
CCCCOc1ccc(C(=O)N2CCCCCC2)cc1	-7	4	1	-48	-27	1.1
COc1ccc(C2CC(=O)c3cnc(NC(=O)c4ccccc4)nc3C2)cc1OC (stereo not drawn)	70*	10	0.9	x	-32	0.3
CCOC(=O)N1CCC(N2Cc3cccc(C(=O)N4CCN(c5cccc(C)c5C)CC4)c3C2=O)CC1	x	x	x	x	13	x
O=C(NCc1cccnc1)c1ccc(COc2ccc3c(c2)CCC3)o1	67*	99*	0	-2	-9	0.3
CCC(c1nnc(SCC(=O)NCCc2ccc(Cl)cc2Cl)o1)N(C)C (stereo not drawn)	58*	79*	0.2	-3	-21	0.4
CCCc1nc(SCc2cccnc2)c2c(=O)n(C)c(=O)n(C)c2n1	90*	100*	0	7	x	0.1
SMILES	CYP2C9 inh	CYP2C19 inh	CYP2C19 act	F-actin modifier	E-sel TNF inh	CYP2C9 activ
N#C/C(=C/c1ccc(Sc2nc3ccccc3[nH]2)o1)c1cccc(Br)c1	97*	96*	0	6	9	0
COC(=O)c1ccccc1NC(=S)NC(NC(=O)c1ccccc1[N+](=O)[O-])C(Cl)(Cl)Cl (stereo not drawn)	97*	94*	0.1	-10	37	0
CCOC(=O)N1CCN(S(=O)(=O)c2ccc(C)cc2)C1c1ccccc1 (stereo not drawn)	70*	91*	0.1	19	x	0.3
CC(=O)Oc1c(C)cc(O)c2ccccc12	19	62*	0.4	-2	-14	0.8
CCCCc1c(O)nc(SCC(=O)Nc2ccc3c(c2)CCC3)[nH]c1=O	49	40	0.6	x	60*	0.5
CCc1nnc(NC(=O)C2CCN(S(=O)(=O)c3ccc(C)cc3)CC2)s1	x	x	x	x	12	x
CCCc1ccc(Oc2cn[nH]c2-c2ccc(O)c(C)c2O)cc1	99*	98*	0	x	-33	0
Cc1ccccc1-n1nnnc1Sc1nnnn1-c1ccccc1	17	88*	0.1	-21	3	0.8
Cc1cccc(N(CC(=O)NC2CCCC2)C(=O)CS(=O)CC(=O)Nc2ccc3c(c2)OCO3)c1 (stereo not drawn)	88*	35	0.7	x	16	0.1
Cc1cc(C)c(C)c(S(=O)(=O)N2C(=S)NC(=O)C2CC(C)C)c1C (stereo not drawn)	40	10	0.9	17	15	0.6
CC(=O)c1c(C)c2c(n1CCN(C)C)CCCC2	-13	-16	1.2	9	5	1.1
COc1ccc2c(c1)c(C(C)=O)c(C)n2-c1ccccc1	88*	97*	0	0	13	0.1
Cn1c(-c2cccc(OCc3ccccc3)c2)nc2c1c(=O)[nH]c(=O)n2Cc1ccccc1	54*	5	1	10	-38	0.5
CN(C(=O)Nc1ccc(Cl)cc1Cl)[C@H]1c2cc(Br)ccc2OC[C@H]1CO	87*	41	0.6	x	x	0.1
Cc1ccc(C(=O)OCC(=O)NCc2cccs2)cc1	x	x	x	x	15	x
CCCCC1(C)OC(=O)C(=Cc2ccc(N(CC)CC)cc2)C(=O)O1 (stereo not drawn)	4	54*	0.5	-10	13	1
Cc1ccnc(NS(=O)(=O)c2ccc(NC(=O)C34CC5CC(C)(CC(C)(C5)C3)C4)cc2)n1	58*	-1	1	-9	9	0.4
CCOc1cccc2cc(C(=O)N3CCc4ccccc43)c(=O)oc12	-140	-9	1.1	-4	-17	2.4*
CCCCN1CC(COc2ccccc2)OC1=O (stereo not drawn)	-11	28	0.7	3	1	1.1
COC(=O)c1c(C(=O)OC)c(-c2ccccc2)n2c1CCC2	-7	12	0.9	-10	-14	1.1
COc1ccc(C(=O)OCC(=O)c2ccccc2)cc1S(=O)(=O)N1CCOCC1	56*	78*	0.2	x	14	0.4
CCCCOCCCNC(=O)Cc1ccccc1OC	-1	73*	0.3	12	x	1
Cc1ccccc1NS(=O)(=O)c1ccc(N2CCCC2=O)cc1	30	30	0.7	-17	-5	0.7
O=C(CSc1nnc(CNc2ccc(Cl)cc2)o1)Nc1nc2ccccc2s1	46	-11	1.1	15	-2	0.5
Cc1ccccc1Oc1ccc(S(=O)(=O)NCCC(=O)O)cc1	44	-6	1.1	-4	x	0.6
O=C(CSc1nnc(-c2ccco2)o1)N1CCOCC1	-9	-2	1	37	-11	1.1
COc1ccc(C(=O)Nc2nc3ccccc3[nH]2)cc1S(=O)(=O)N1CCCC1	14	8	0.9	0	8	0.9
O=S(=O)(CCc1nc2ccccc2o1)c1ccc(Cl)c(Cl)c1	-6	23	0.8	x	x	1.1

Screens (PubChem BioAssay)
